Each structure is given as a SMILES string. Screen size: about 50,000 compounds; about 800 (1.6%) showed an effect of 50% or more. The sample holds strong results, similar compounds and a random draw of the others, so the mix is not that of the screen.

The target in this assay is Bcl-2-like protein 10 (Homo sapiens) (UniProt Q9HD36). Nature of the assay: Phenotype converters, Bcl-B/TR3 peptide binding displacement, primary biochemical FP (AID 1240).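 Also: 0% = Bcl-B with tracer peptide and DMSO and 100% = tracer peptide lacking Bcl-B.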 The settings on record: GST-Bcl-B / FITC-TR3 peptide fluorescence polarization; stronger effect = higher value; compound at 3.75 mg/L.
Chain of Bcl-2-like protein 10 (Homo sapiens) (Q9HD36 whole entry, looked up): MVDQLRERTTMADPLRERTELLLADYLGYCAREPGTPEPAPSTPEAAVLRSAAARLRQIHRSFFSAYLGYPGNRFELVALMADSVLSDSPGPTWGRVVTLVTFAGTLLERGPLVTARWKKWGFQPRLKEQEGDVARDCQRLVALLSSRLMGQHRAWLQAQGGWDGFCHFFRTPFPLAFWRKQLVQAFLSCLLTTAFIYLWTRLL
In the case of `O=C1NC(=S)NC(=O)C1=Cc1cccc(OS(=O)(=O)c2ccc3ccccc3c2)c1`, the displacement stood at 3.4%.

Consider `Cc1cc(/C=C2/C(=O)NC(=O)N(C)C2=O)c(C)n1-c1ccccc1`, for which the displacement was 49.3%. As for `O=c1c2ccccc2nc(-c2cccs2)n1-c1ccccn1`, the displacement is 19.3%. Next, `O=C1NC(=S)NC(=O)C1=Cc1ccc(-c2cc(Cl)c([N+](=O)[O-])cc2Cl)o1`: 19.3%; `COC(=O)COc1ccc(/C=C2\C(=O)NC(=S)N(c3ccc(C)cc3)C2=O)cc1OC`: -13.5%; `COc1ccc(OCC(=O)Nc2ccc(Br)cc2C(=O)c2ccccc2)cc1`: -8.4%. The result for `O=C1NC(=O)N(Cc2ccccc2)C(=O)/C1=C\C=C\c1ccco1` reads 11.3%; that for `CCc1ccc(/C=C2/C(=O)NC(=O)N(c3ccc(OC)cc3)C2=O)cc1`, -18.1%.

`Cc1ccc(/C=C2/C(=O)NC(=O)N(c3ccc(Cl)cc3)C2=O)o1`: the displacement was 36.2%.

Turning to `Cc1ccc(N2C(=O)NC(=O)/C(=C\c3cn(CC(=O)O)c4ccccc34)C2=O)cc1`, the displacement was 183%. Turning to `O=C1Nc2ccccc2/C1=C/c1nc2ccc(I)cc2c(=O)n1-c1ccccc1`, the displacement was found to be 4.5%. Turning to `CCOc1ccc(N2C(=O)NC(=O)/C(=C\c3ccc(C)o3)C2=O)cc1`, the displacement was 11.6%. As to `O=c1c2ccccc2nc(-c2ccccc2F)n1-c1cccc(Cl)c1`, the displacement is -2.3%. As for `O=Cc1cn(Cc2cccc3ccccc23)c2ccccc12`, the displacement is -2.4%. The result for `O=C(Cn1c[n+]([N-][N+](=O)[O-])cn1)N1CCN(C(=O)Cn2c[n+]([N-][N+](=O)[O-])cn2)CC1` reads 15%; that for `C=CCN1C(=O)NC(=O)/C(=C/c2ccc(-c3cc([N+](=O)[O-])ccc3Cl)o2)C1=O`, 84.3%. For the compound `O=[N+]([O-])c1ccc(CNCCc2cccc(F)c2)cc1`, the displacement was 2.2%.

Turning to `O=[N+]([O-])N=C1NC(OCc2ccccc2)C(OCc2ccccc2)N1` (stereo unspecified), the displacement is 1.4%. Consider `Cc1ccc(N2C(=O)NC(=O)/C(=C\c3ccc(-c4ccc(Cl)c(C(=O)O)c4)o3)C2=O)cc1`, for which the displacement was 6.3%. `Cc1cc(C)cc(-n2c(C)cc(C=C3C(=O)NC(=O)NC3=O)c2C)c1`: the displacement was 13.1%. Next, `Cc1cc(/C=C2\C(=O)NC(=O)N(C)C2=O)c(C)n1-c1ccc2c(c1)OCO2`: 107%; `COc1ccc(CN2C(=O)NC(=O)/C(=C\c3ccoc3)C2=O)cc1`: -114%.

In the case of `O=c1[nH]c(=O)n(-c2ccccc2)c(O)c1N=Nc1ccc(Br)cc1`, the displacement was 120%. Consider `CN=C(C)c1c(O)n(C)c(=S)n(C)c1=O`, for which the displacement was 8.8%.

On to `COc1cc(C=C2C(=O)N(C)C(=O)N(C)C2=O)ccc1OCCOc1ccccc1`, for which the displacement came out at 54.3%. For `COc1ccccc1-n1c(/C=C/c2ccc(O)c(O)c2)nc2ccccc2c1=O`, the displacement came out at -24.6%. As to `COc1cc(OC)c(OC)cc1CN1CCN(C(=O)COc2ccccc2)CC1`, the displacement was -13.1%. As for `COc1ccc(CN2CCN(C(=O)Cc3ccccc3)CC2)cc1Br`, the displacement is -10%. The result for `COc1ccc(OC)c(-n2c(O)c(C=C3C=Nc4ccccc43)c(=O)[nH]c2=O)c1` reads 118%; that for `COc1ccccc1CN1CCN(Cc2ccccc2F)CC1`, -5.2%.

As to `Cc1ccc(-c2nc3ccccc3c(=O)n2-c2nccs2)cc1`, the displacement was -0.6%.

Consider `CN1C(=O)NC(=O)/C(=C/c2ccc(-c3ccccc3[N+](=O)[O-])o2)C1=O`, for which the displacement was 35.6%. For the compound `O=C(Cc1ccccc1)N1CCN(Cc2cccnc2)CC1`, the displacement was 9.9%.

Turning to `O=C(Cn1c[n+]([N-][N+](=O)[O-])cn1)Nc1ccc([N+](=O)[O-])cc1`, the displacement was 16.4%. On to `Cc1cc([N+](=O)[O-])c(C)cc1-c1ccc(C=C2C(=O)NC(=O)NC2=O)o1`, for which the displacement came to 8.4%.

As for `O=C(O)Cn1cc(/C=C2\C(=O)NC(=O)N(c3ccc(Cl)cc3)C2=O)c2ccccc21`, the displacement is -16.9%. As for `CC(C(=O)c1ccc(Cl)cc1Cl)n1cncn1` (stereo unspecified), the displacement worked out at -2.3%. Next, `O=C1NC(=O)C(=Cc2ccccc2)C(=O)N1`: -4.2%; `CCC(C)N1CCN(C(=O)COc2ccc(Cl)cc2)CC1` (stereo unspecified): 9.2%; `Cc1cc(C=C2C(=O)NC(=O)NC2=O)c(C)n1-c1ccc(N(C)C)cc1`: 0.1%. Next, `COC(=O)C(=O)/C(=C\c1ccc(-c2ccccc2[N+](=O)[O-])o1)C(=O)c1ccccc1`: 56.7%; `Cc1cc(C=C2C(=O)NC(=O)NC2=O)c(C)n1C1CCCCC1`: 124%; `CC(C)CCn1c(=O)c(C(=O)Nc2ccc(I)cc2)c(O)c2ccccc21`: 7.1%. With `Cc1cc(/C=C2\C(=O)NC(=O)N(c3cccc(Br)c3)C2=O)c(C)n1C`, the displacement was 126%. The result for `CN1C(=O)NC(=O)/C(=C/c2ccc(-c3ccc([N+](=O)[O-])cc3Br)o2)C1=O` reads -9.1%. For the compound `Cc1cc(C)cc(N2C(=O)NC(=O)/C(=C\c3cc(C)n(C)c3C)C2=O)c1`, the displacement is 90.5%. For `Cc1ccc(-n2c(/C=C3/C(=O)Nc4ccc(Br)cc43)nc3ccccc3c2=O)cc1`, the displacement was 4.3%. For `Cc1cc(C=C2C(=O)NC(=S)NC2=O)c(C)n1C`, the displacement was 6.6%. On to `CC(C)c1ccc(N2C(=O)CC(=O)NC2=O)cc1`, for which the displacement was -5.9%. For `O/N=C1/C(=C/c2ccccc2)N2CCC1CC2`, the displacement was 10.6%. The result for `O=C1c2ccccc2NC(c2ccccc2F)N1c1ccccc1` (stereo unspecified) reads -0.3%.

As for `O=C1NC(=O)N(c2ccc(Cl)cc2)C(=O)/C1=C\c1cc(Br)cc(Cl)c1O`, the displacement worked out at 4.8%. In the case of `O=C(CNS(=O)(=O)c1ccccc1)Nc1ccc(Br)cc1C(=O)c1ccccc1`, the displacement came to 12%. On to `Cc1cc(-c2ccc(C=C3C(=O)NC(=O)NC3=O)o2)ccc1[N+](=O)[O-]`, for which the displacement was 13.1%.

For the compound `Cc1cc(C=C2C(=O)NC(=O)NC2=O)c(C)n1C`, the displacement was found to be 2.4%. For the compound `CCn1cc(C=C2C(=O)NC(=O)NC2=O)c2ccccc21`, the displacement was found to be 12.6%. Regarding `Cc1nc2ccc(I)cc2c(=O)n1-c1ccc([N+](=O)[O-])cc1Cl`, the displacement is 13%. With `Cc1ccc(-n2c(C)cc(/C=C3/C(=O)NC(=O)N(C)C3=O)c2C)cc1`, the displacement is -10.4%.

Take `O=C1c2ccccc2-c2onc3c(Br)cc(N4CC4)c1c23`: the displacement worked out at 178%.

As to `COc1cc(C=C2C(=O)NC(=O)NC2=O)ccc1OCc1ccc(C(=O)O)cc1`, the displacement was determined as 0.6%. For `Cc1ccc(N2C(=O)NC(=O)/C(=C\C=C\c3ccccc3)C2=O)cc1`, the displacement amounted to 21.4%.

Regarding `CN1C(=O)NC(=O)/C(=C\c2cc3c(cc2Cl)OCO3)C1=O`, the displacement came out at 0.4%. Take `O=c1c2ccccc2nc(/C=C/c2ccc(O)c(O)c2)n1-c1ccccc1`: the displacement is 1.9%.

As for `COC(=O)C1C2C(=O)N(c3ccc([N+](=O)[O-])cc3)C(=O)C12c1ccc(C)cc1` (stereo unspecified), the displacement was determined as -32.2%.

With `CN1C(=O)NC(=O)/C(=C/c2cn(C)c3ccccc23)C1=O`, the displacement was 108%.

`COc1cccc(-n2c(/C=C/c3ccco3)nc3ccccc3c2=O)c1`: the displacement was 106%. The result for `CN1C(=O)NC(=O)/C(=C/c2ccc(-c3ccc([N+](=O)[O-])cc3)o2)C1=O` reads 3.6%. For the compound `C=CCn1cc(C=C2C(=O)NC(=O)NC2=O)c2ccccc21`, the displacement worked out at 16.3%. As to `CCOC(=O)c1ccc2c(c1)n(Cc1ccccc1)c(C)[n+]2CC`, the displacement was -14.9%. The result for `Cc1cc(C=C2C(=O)NC(=S)NC2=O)c(C)n1-c1ccccc1` reads 104%; that for `CCn1cc(C=C2C(=O)NC(=S)NC2=O)c2ccccc21`, 136%.

The values above are taken from PubChem BioAssay AID1240 (Sanford-Burnham Center for Chemical Genomics, 2008).
